Reference: PubChem BioAssay (NCI)
The panel holds about 79,000 compounds, 15% with a hit somewhere; the sample as a whole holds those more often. Cut-off read from the data, not from the text of the source: active = growth inhibition above about 70%; inactive = the rest.

Assays:
[1] = NCI Yeast Anticancer Drug Screen. Data for the rad50 strain (AID 155);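 note: 0% = growth of vehicle-only cultures of the same strain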; conditions: S. cerevisiae rad50 strain growth inhibition; at 50.0 µM; hits give high values
Procedure, shortened: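 Relative growth inhibition (compound vs vehicle) was measured in yeast with a defined repair-gene alteration.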

[2] = NCI Yeast Anticancer Drug Screen. Data for the mec2-1 strain (AID 157); conditions: S. cerevisiae mec2-1 strain, at 50.0 µM, hits give high values
Procedure, shortened: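 Yeast mec2-1 mutant treated with compound. Readout: growth inhibition vs vehicle controls.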

[3] = NCI Yeast Anticancer Drug Screen. Data for the sgs1 mgt1 strain (AID 161);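 note: 0% = growth of cultures given vehicle only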; conditions: S. cerevisiae sgs1 mgt1 strain, at 50.0 µM, hits give high values
Procedure, shortened: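 Inhibition of yeast growth, normalised to vehicle-treated controls, is reported for a strain bearing genetic alterations in DNA damage repair.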

[4] = NCI Yeast Anticancer Drug Screen. Data for the cln2 rad14 strain (AID 165);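 note: 0% = growth equal to vehicle treated cultures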; conditions: S. cerevisiae cln2 rad14 strain, at 50.0 µM, hits give high values
Procedure, shortened: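 cln2 rad14 yeast strain; compound exposure; growth inhibition read vs vehicle controls.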

[5] = NCI Yeast Anticancer Drug Screen. Data for the bub3 strain (AID 167); conditions: S. cerevisiae bub3 mutant strain, at 50.0 µM, hits give high values
Procedure, shortened: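 Screening used yeast with an engineered genetic alteration affecting cell cycle control. Compound-exposed cultures were compared with vehicle cultures, and reduced growth was taken as inhibition.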

[6] = NCI Yeast Anticancer Drug Screen. Data for the mlh1 rad18 strain (AID 175); conditions: S. cerevisiae mlh1 rad18 strain growth inhibition; at 50.0 µM; hits give high values
Procedure, shortened: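 Yeast w/ defined DNA-repair lesions; compound exposure; growth vs vehicle controls → % inhibition.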

Measured: growth inhibition

O=[N+]([O-])c1ccc(SC2CCCCCCC2Br)c([N+](=O)[O-])c1 (stereo unspecified)
inactive: [1] -16.9% | [2] -13.5% | [3] -0.5% | [4] -33.6% | [5] 8.95% | [6] -18.4%

O=C1CCCCC1CN1CCCCC1 (stereo unspecified)
inactive: [1] 4.8% | [2] -3.2% | [3] -2.45% | [4] -3.25% | [5] 3.45% | [6] 1.25%

CCCN(C)C(C)(C)C(=O)c1ccccc1
inactive: [1] 8.8% | [2] -3.95% | [3] -20.2% | [4] -10.2% | [5] -18.9% | [6] -8.1%

O=NN1CCCCC1
inactive: [1] -18.2% | [2] 7.1% | [3] 28.4% | [4] -15.1% | [5] 0.15% | [6] 18.9%

CN(C)CCCNc1c2c(nc3ccc(Cl)cc13)CCCC2
inactive: [1] -1.2% | [2] -20.4% | [3] -31.8% | [4] 6.6% | [5] 9.15% | [6] -7.3%

CC(=O)NC(CS)C(=O)[O-].CC(=O)NC(CS)C(=O)[O-].N.N.[Pt+4] (stereo unspecified)
inactive: [1] 7.85% | [2] -9.85% | [3] 15.2% | [4] -38.1% | [5] 14.4% | [6] 27.2%

COc1cc(C=C2C(=O)NC(=O)NC2=O)ccc1O
inactive: [1] 1.85% | [2] -23.4% | [3] 5.05% | [4] 4.3% | [5] -2% | [6] 6.35%

[CH3][Sb]([CH3])([CH3])([I])[I]
inactive: [1] 20.4% | [2] -14.1% | [3] 0.15% | [4] -12.7% | [5] -0.2% | [6] 1.25%

CN1CN(c2ccccc2)C2(CCN(CCC3Oc4ccccc4O3)CC2)C1=O
inactive: [1] -22.4% | [2] 6.45% | [3] -0.4% | [4] -1.2% | [5] -1.35% | [6] 3.35%

COc1ccc(C(=O)O)cc1[N+](=O)[O-] (tested in a mixture with another compound)
inactive: [1] 9.25% | [2] 4.45% | [3] 5.55% | [4] 7.4% | [5] 11.4% | [6] 15.1%

N.N.N.N.N.N.[Br-].[Co+3]
inactive: [1] -0.9% | [2] 7.7% | [3] -34.2% | [4] 6.3% | [5] -1.2% | [6] 22.6%

Nc1cccc(SC2CC(=O)N(c3ccc(Cl)cc3C(=O)c3ccccc3)C2=O)c1 (stereo unspecified)
inactive: [1] 16.6% | [2] -4.6% | [3] 34.2% | [4] 26.4% | [5] 19.9% | [6] 22.9%

COC1=CC2CCC3C(CCC4(C)C(OC(C)=O)CCC34)C2(C)CC1 (stereo unspecified)
inactive: [1] 13.2% | [2] 10.8% | [3] 1.2% | [4] 4.1% | [5] -13.3% | [6] -6.8%

CC[N+]1(CC)CC[N+](CC)(CC)CC1 (tested in a mixture with another compound)
inactive: [1] 6.1% | [2] -28.8% | [3] 4.85% | [4] 0.45% | [5] -0.95% | [6] 29.1%

CC(=O)Nc1ccc(Cl)cc1
inactive: [1] -20.4% | [2] -7.15% | [3] -18.1% | [4] 1.7% | [5] 9.45% | [6] -1.9%

C[N+]1(CCCl)CCc2ccc([N+](=O)[O-])cc2C1 (stereo unspecified)
inactive: [1] -36.9% | [2] -35.5% | [3] 6.95% | [4] 0.8% | [5] 9.3% | [6] -13.8%

c1ccc(CCN2CCCCC2)cc1
inactive: [1] 23.2% | [2] -4.6% | [3] 10.4% | [4] -2.45% | [5] -14.5% | [6] 33.9%

SCCS
inactive: [1] -20.1% | [2] -5.2% | [3] -14.6% | [4] -5.6% | [5] -27.7% | [6] -25.7%

O.O=[N+]([O-])O.[NH2-].[NH2-].[Pt+2]
inactive: [1] 22.9% | [2] 20.4% | [3] 8.6% | [4] 15.2% | [5] 4.55% | [6] 31.4%

C[Si](C)(C)CN(N=O)C(N)=O
inactive: [1] 1.55% | [2] 3.4% | [3] -3.45% | [4] -25.2% | [5] 3.95% | [6] 9.45%

COc1ccc(C(C)CNCc2ccccc2)cc1 (stereo unspecified)
inactive: [1] 0.3% | [2] -1.35% | [3] 21.1% | [4] -10.8% | [5] -1.7% | [6] -1.45%

CCOP1(=O)C=C(C)C(Cl)=C(C)C1 (stereo unspecified)
inactive: [1] 26.9% | [2] 8.35% | [3] 11% | [4] -14.3% | [5] 3.05% | [6] 20.9%

O=C(O)C(Cc1cnc[nH]1)N1C(=O)c2ccccc2C1=O (stereo unspecified)
inactive: [1] -16.6% | [2] -12.9% | [3] -1% | [4] -24.9% | [5] -10% | [6] -8.85%

O=[As](O)(O)Cc1ccccc1
inactive: [1] 3.75% | [2] 2.45% | [3] -9.6% | [4] -16.6% | [5] -2.55% | [6] -22.8%

O=[As](c1ccccc1Br)(c1ccccc1Br)c1ccccc1Br
inactive: [1] 70% | [2] 19.2% | [3] 58.7% | [4] 13.4% | [5] 22.2% | [6] 20.9%

Oc1ccccc1C=NCCN=Cc1ccccc1O.[Fe]
inactive: [1] 11.8% | [2] 22.2% | [3] 5.35% | [4] 6.25% | [5] 46% | [6] 13.6%

Cc1cccc(NC2=NCCO2)c1Cl
inactive: [1] -20.4% | [2] -25.8% | [3] -11% | [4] 24.9% | [5] -9.3% | [6] -27.3%

Cc1cccc(CCF)c1
inactive: [1] -8.4% | [2] 8.5% | [3] 1.25% | [4] -3.8% | [5] -0.15% | [6] -4.75%

O=S(=O)(C(Cl)Cl)C(Cl)(Cl)S(=O)(=O)C(Cl)Cl
inactive: [1] -11.4% | [2] -53% | [3] 5.8% | [4] -40.2% | [5] 5.1% | [6] 13.1%

C1C2CC3C1C1CN3C21 (stereo unspecified)
inactive: [1] 16.9% | [2] 2.65% | [3] 5.45% | [4] -28% | [5] -8.8% | [6] 12.2%

CN1CCC2(CC1)COCc1ccccc12
inactive: [1] -9.4% | [2] -5.55% | [3] -2.7% | [4] -19.1% | [5] 11.2% | [6] 4.8%

Cc1ccc(N[N+](=O)[O-])nc1
inactive: [1] -7.25% | [2] 8.55% | [3] -1.15% | [4] -10.2% | [5] -3.15% | [6] 14%

O=C(CC(=O)C(F)(F)F)c1ccco1.[Fe]
inactive: [1] 32.6% | [2] 21.3% | [3] 0.5% | [4] 6.9% | [5] 6.55% | [6] 14.7%

CCOP(=O)(OCC)/C(C#N)=C/c1cccn1C
inactive: [1] -0.95% | [2] -32.7% | [3] -44% | [4] -17.2% | [5] -21.8% | [6] -7.35%

COC(=O)C(Cl)Cl
inactive: [1] 9.2% | [2] -17.1% | [3] -1.85% | [4] -47.9% | [5] -5.6% | [6] 14.1%

c1ccc2c(C3N4CCCN3CC4)c[nH]c2c1 (stereo unspecified)
inactive: [1] -0.2% | [2] -15.7% | [3] 8.7% | [4] 9.3% | [5] -4.2% | [6] 6.05%

CCCCCCCCCCCCCCCCS(=O)(=O)c1ccc(S(=O)(=O)F)cc1NC(=O)C(F)(F)F
inactive: [1] -22.4% | [2] -9.9% | [3] -3.6% | [4] 24.1% | [5] 12.6% | [6] 8.2%

N.N.N.O=[N+]([O-])[O-].O=[N+]([O-])[O-].O=[N+]([O-])[O-].O=[N+]([O-])[O-].[Co+3]
inactive: [1] 11.6% | [2] 20.7% | [3] 25.5% | [4] 31.3% | [5] 11.8% | [6] -1.35%

CCCCC(CC)CC1C(=O)NC(=S)NC1=O (stereo unspecified)
inactive: [1] -3.7% | [2] 5.55% | [3] -17.8% | [4] -37.1% | [5] -0.05% | [6] 6.35%

c1ccc(N=PNc2ccccc2)cc1 (stereo unspecified)
inactive: [1] -4.7% | [2] -6.25% | [3] -9.5% | [4] -51.6% | [5] 23% | [6] -13.3%

C/C=C\CC1(C/C=C/C)C(=O)NC(=O)NC1=O
inactive: [1] 2.25% | [2] -7.45% | [3] -5.05% | [4] -17.6% | [5] -8.9% | [6] 1.25%
